Mcl1 Noxa PPI = Mcl-1/Noxa binding inhibitors, primary screen, biochemical, TR-FRET, 1536-well | Induced myeloid leukemia cell differentiation protein Mcl-1 (Homo sapiens), Q07820 | inhibition, % at 21.7 µM | TR-FRET Mcl-1/Noxa peptide binding, 2 h | hit rate 1.5% among 220,000;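 active = compounds that cut the protein-peptide binding signal by more than 50% relative to plate controls in a single-dose test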;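 note: His-tagged Mcl-1 with rhodamine Noxa BH3 peptide and terbium anti-His antibody; 0% = Mcl-1 plus Noxa peptide wells and 100% = peptide-only wells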
Target sequence (Q07820 whole entry, looked up): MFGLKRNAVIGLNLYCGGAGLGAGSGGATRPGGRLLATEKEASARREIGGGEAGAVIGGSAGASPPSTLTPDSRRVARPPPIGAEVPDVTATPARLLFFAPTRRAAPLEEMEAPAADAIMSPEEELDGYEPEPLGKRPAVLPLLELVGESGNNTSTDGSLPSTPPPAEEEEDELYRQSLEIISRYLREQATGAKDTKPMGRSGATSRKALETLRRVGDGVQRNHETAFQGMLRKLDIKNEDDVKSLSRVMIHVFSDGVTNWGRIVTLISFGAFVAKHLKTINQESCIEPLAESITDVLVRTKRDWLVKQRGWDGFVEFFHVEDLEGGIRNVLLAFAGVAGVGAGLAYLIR
Bcl-xL primary = inhibitors of human Bcl-xL, primary screen, biochemical, fluorescence polarization, HTS | inhibition, % at 10.9 µM | Bcl-2-like protein 1 (Homo sapiens), Q07817 | hit rate 0.7% among 320,000 | GST-Bcl-xL / FITC-Bim BH3 peptide fluorescence polarization;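 active = inhibition above the mean of all tested compounds plus 3 SD, cutoff set per campaign, cut at about 30% in these data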;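 note: 0% = DMSO wells and 100% = unlabeled Bim-BH3 peptide competitor; inhibitors lower millipolarization by displacing the labeled peptide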
Target sequence (Q07817 whole entry, looked up): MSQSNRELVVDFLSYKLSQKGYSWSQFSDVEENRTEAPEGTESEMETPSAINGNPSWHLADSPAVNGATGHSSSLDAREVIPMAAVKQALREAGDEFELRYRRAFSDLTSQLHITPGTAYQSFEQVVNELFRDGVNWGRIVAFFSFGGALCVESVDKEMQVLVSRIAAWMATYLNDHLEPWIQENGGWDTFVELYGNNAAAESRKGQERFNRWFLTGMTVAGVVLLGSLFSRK
MCL1-BIM inh = inhibitors of MCL1 binding to BIM-BH3, primary screen, biochemical, fluorescence polarization | Induced myeloid leukemia cell differentiation protein Mcl-1 (Homo sapiens), Q07820 | GST-MCL1 / FITC-Bim-BH3 fluorescence polarization | inhibition, % at 10.9 µM | hit rate 0.68% among 320,000 | AID 2057, 2009;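 active = inhibition above the mean inhibition of all tested compounds plus 3 SD, set per campaign, cut at about 40% in these data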;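 note: 0% = DMSO wells and 100% = unlabeled Bim-BH3 peptide control; higher means more loss of mP so more displacement of Bim peptide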
GLD-1 TGE inh = GLD-1/TGE RNA complex disruptors, primary screen, biochemical, fluorescence polarization; inhibition, % at 5.96 µM; Female germline-specific tumor suppressor gld-1 (Caenorhabditis elegans), Q17339; purified GLD-1 + fluorescein TGE RNA; hit rate 0.44% among 320,000;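 active = percent inhibition above a per-plate cutoff, the plate mean of test compounds plus 3 SD, cut at about 30% in these data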;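 note: 0% = DMSO wells with GLD-1 and probe and 100% = wells lacking GLD-1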
Bim-Mcl-1 = inhibitors of Bim peptide binding to Mcl-1, primary screen, biochemical, bead-based flow cytometry, multiplex; hit rate 0.1% among 190,000; Induced myeloid leukemia cell differentiation protein Mcl-1 (Homo sapiens), Q07820; inhibition, % at 10 µM; AID 1009, 2008; Bim peptide-Mcl-1 binding; in the data active = inhibition above about 40%;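 note: 0% = no compound tracer wells and 100% = peptide blocker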
Mcl1-Bid inh = Mcl-1/Bid binding inhibitors, primary screen, biochemical, TR-FRET, 1536-well; TR-FRET Mcl-1/Bid-Dy647 peptide binding; inhibition, % at 21.7 µM; hit rate 0.97% among 220,000;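 active = compounds that cut the binding signal by more than half at the single screening dose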;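 note: His-tagged Mcl-1 with europium anti-His antibody binding Bid BH3 peptide; 0% = Mcl-1 plus peptide wells and 100% = peptide-only wells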
Bcl-xL conf = Bcl-xL inhibitors blocking Bim BH3 binding, confirmation, counter-screen for MCL1 inhibitor project, biochemical, fluorescence polarization. hit rate 54% among 1,700. shares compounds with MCL1-BIM inh. GST-Bcl-xL / FITC-Bim BH3 peptide FP binding. AID 2166, 2009. inhibition, % at 10.9 µM;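 active = inhibition above a cutoff equal to the mean inhibition of all tested compounds plus 3 SD, cut at about 30% in these data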;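 note: 0% = DMSO wells and 100% = unlabeled Bim BH3 control peptide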
MCL1 BIM confirm = inhibitors of MCL1 binding to BIM-BH3, confirmation, biochemical, fluorescence polarization, triplicate | hit rate 61% among 1,700 | inhibition, % at 10.9 µM | GST-MCL1 / FITC-Bim-BH3 fluorescence polarization | AID 2168, 2009 | shares compounds with MCL1-BIM inh;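 active = inhibition above the average of all tested compounds plus 3 SD, cut at about 40% in these data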;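 note: 0% = DMSO wells and 100% = unlabeled Bim-BH3 control peptide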
* marks the source's active call; other numbers are inactive results. Rows were chosen to be rich in hits. Some 2.3% of all compounds tested hit in one or more screens of this group.

What do the screens show for `CC1CCN(c2nc3ccccn3c(=O)c2C=O)CC1`?
Mcl1 Noxa PPI: -6; Bcl-xL primary: 6; MCL1-BIM inh: 2; GLD-1 TGE inh: 3; Bim-Mcl-1: -3; Mcl1-Bid inh: -49

Results for Oc1ccc(O)c(/C(=N/Nc2ccccc2)c2ccccc2)c1 ?
Bcl-xL primary: 26; MCL1-BIM inh: 49*; GLD-1 TGE inh: 1; Bcl-xL conf: 17; MCL1 BIM confirm: 13

Results for Oc1ccc(C2=Nn3c(nnc3-c3ccco3)SC2)cc1O ?
Mcl1 Noxa PPI: 38; Bcl-xL primary: 18; MCL1-BIM inh: 60*; GLD-1 TGE inh: 1; Bim-Mcl-1: 33; Mcl1-Bid inh: -2; Bcl-xL conf: 29; MCL1 BIM confirm: 73*

How did CN1CCN(C2=C(Cl)C(=O)N(CCc3ccccc3)C2=O)CC1 do in these assays?
Mcl1 Noxa PPI: 2; Bcl-xL primary: 51*; MCL1-BIM inh: 54*; GLD-1 TGE inh: 30; Bim-Mcl-1: 0; Mcl1-Bid inh: -20; Bcl-xL conf: 20; MCL1 BIM confirm: 30

Results for Cc1ccc(C(NC(=O)CN2C(=O)NC3(CCCC3)C2=O)c2ccccc2)cc1 (stereo unspecified) ?
Bcl-xL primary: -8; MCL1-BIM inh: -12; GLD-1 TGE inh: 3

Results for Nc1cc(S(=O)(=O)N2CCOCC2)ccc1N1CCCCC1 ?
GLD-1 TGE inh: 3

Results for c1cc(-c2nnc3n2CCCCC3)ccn1 ?
Mcl1 Noxa PPI: 9; Bcl-xL primary: -5; MCL1-BIM inh: 84*; GLD-1 TGE inh: -6; Bim-Mcl-1: -1; Mcl1-Bid inh: -11; Bcl-xL conf: 10; MCL1 BIM confirm: 10

Results for O=C1CNC(=O)/C(=C\c2ccccc2)N1 ?
Bcl-xL primary: 8; MCL1-BIM inh: 5; GLD-1 TGE inh: 5

Results for Cc1cc(C(=O)N/N=C/c2ccco2)n[nH]1 ?
Mcl1 Noxa PPI: -8; Bcl-xL primary: 6; MCL1-BIM inh: 2; GLD-1 TGE inh: 1; Bim-Mcl-1: 0; Mcl1-Bid inh: -25

How did c1ccc(Nc2nc3ccccc3n3nnnc23)cc1 do in these assays?
Mcl1 Noxa PPI: 1; Bcl-xL primary: 36*; MCL1-BIM inh: 61*; GLD-1 TGE inh: 5; Bim-Mcl-1: -2; Mcl1-Bid inh: -5; Bcl-xL conf: 34*; MCL1 BIM confirm: 33

How did N#C/C(=C\c1ccc(O)c(O)c1)C(=O)Nc1cccc2ncccc12 do in these assays?
Bcl-xL primary: 18; MCL1-BIM inh: 71*; GLD-1 TGE inh: -31; Bcl-xL conf: 33*; MCL1 BIM confirm: 69*

What do the screens show for `CCCCNC(=O)c1ccc2nc(-c3ccco3)c(-c3ccco3)nc2c1`?
Mcl1 Noxa PPI: 93*; Bcl-xL primary: 41*; MCL1-BIM inh: 60*; GLD-1 TGE inh: 8; Bim-Mcl-1: 3; Mcl1-Bid inh: -5; Bcl-xL conf: 25; MCL1 BIM confirm: 35

Results for CC1(C)CC(=O)C2=C(C1)OC(N)=C(C#N)C2c1cc2c(cc1[N+](=O)[O-])OCO2 (stereo unspecified) ?
Mcl1 Noxa PPI: 25; Bcl-xL primary: 186*; MCL1-BIM inh: active; GLD-1 TGE inh: 141*; Bim-Mcl-1: -6; Mcl1-Bid inh: -49; Bcl-xL conf: 108*; MCL1 BIM confirm: 132*

Results for O=C(c1cccc(C(=O)N2CCN(c3ccccc3F)CC2)c1)N1CCN(c2ccccc2F)CC1 ?
Mcl1 Noxa PPI: 13; Bcl-xL primary: 6; MCL1-BIM inh: 1; GLD-1 TGE inh: -6; Bim-Mcl-1: -4; Mcl1-Bid inh: 8

How did Cc1ccc(S(=O)(=O)c2nc(-c3ccccc3Cl)oc2N(C)C)cc1 do in these assays?
Bcl-xL primary: -3; MCL1-BIM inh: 11; GLD-1 TGE inh: 4

Results for Cc1c(Br)c([N+](=O)[O-])nn1C(C)C(=O)NCC1CCCO1 (stereo unspecified) ?
Mcl1 Noxa PPI: 13; Bcl-xL primary: 8; MCL1-BIM inh: -3; GLD-1 TGE inh: 2; Bim-Mcl-1: 3; Mcl1-Bid inh: -12

What do the screens show for `CN1CCc2c(sc(NC(=O)c3cc(Cl)sc3Cl)c2C(N)=O)C1`?
Bcl-xL primary: 1; MCL1-BIM inh: 48*; GLD-1 TGE inh: -8; Bcl-xL conf: 7; MCL1 BIM confirm: 13

Results for COCCCNC(=O)C1CCC(CNS(=O)(=O)c2ccc(Cl)cc2)CC1 (stereo unspecified) ?
Mcl1 Noxa PPI: 18; Bcl-xL primary: 5; MCL1-BIM inh: 5; GLD-1 TGE inh: 5; Bim-Mcl-1: -3; Mcl1-Bid inh: -3

How did Nc1ccc(C(=O)Nc2nc3ccccc3s2)cc1 do in these assays?
Mcl1 Noxa PPI: 6; Bcl-xL primary: 0; MCL1-BIM inh: 7; GLD-1 TGE inh: 1; Bim-Mcl-1: -2; Mcl1-Bid inh: -17

Results for NC1=NC2(CCCCC2)n2c(nc3ccccc32)N1 ?
Mcl1 Noxa PPI: -8; Bcl-xL primary: 0; MCL1-BIM inh: 8; GLD-1 TGE inh: 10; Bim-Mcl-1: -5; Mcl1-Bid inh: -9

How did Cc1cccc(N2C(=O)C(CC(=O)Nc3cccc(F)c3)N(CCc3ccncc3)C2=O)c1 (stereo unspecified) do in these assays?
Mcl1 Noxa PPI: 13; Bcl-xL primary: 8; MCL1-BIM inh: 0; GLD-1 TGE inh: -3; Bim-Mcl-1: 0; Mcl1-Bid inh: -10

What do the screens show for `O=c1c(O)c(-c2ccccc2)oc2cc(O)cc(O)c12`?
GLD-1 TGE inh: 6
